Assay results as given in PubChem BioAssay (NCI).
This is part of a sample that, as a whole, favours compounds with a hit. Of some 83,000 tested, about 20% had one in any assay.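 Step 1: grow cells in 96-well plates. Step 2: add test compound at a single concentration. Step 3: incubate 48 h. Step 4: record percent growth.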 A number with no mark means an inactive call. Active and inactive are the calls of the source. Rule for the calls: active = growth percent below 10; inactive = the rest.

How the values were obtained:
Assay in all cases: NCI-60 one-dose screen, 48 h (100 = growth as untreated, 0 = no growth, -100 = all killed)
Conditions in all cases: 10 µM unless noted
EKVX NSCLC = test system: EKVX NSCLC
SN12C renal = test system: SN12C renal
UO-31 renal = test system: UO-31 renal
TK-10 renal = test system: TK-10 renal
CAKI-1 renal = test system: CAKI-1 renal
A498 renal = test system: A498 renal
CCRF-CEM leukemia = test system: CCRF-CEM leukemia
SR leukemia = test system: SR leukemia
RPMI-8226 leukemia = test system: RPMI-8226 leukemia
OVCAR-8 ovarian = test system: OVCAR-8 ovarian
OVCAR-5 ovarian = test system: OVCAR-5 ovarian
OVCAR-4 ovarian = test system: OVCAR-4 ovarian
SK-OV-3 ovarian = test system: SK-OV-3 ovarian
IGROV1 ovarian = test system: IGROV1 ovarian
OVCAR-3 ovarian = test system: OVCAR-3 ovarian
HS 578T breast = test system: HS 578T breast
NCI/ADR-RES ovarian = test system: NCI/ADR-RES ovarian
T-47D breast = test system: T-47D breast
ACHN renal = test system: ACHN renal
MOLT-4 leukemia = test system: MOLT-4 leukemia

Row | SMILES | growth (EKVX NSCLC) | growth (SN12C renal) | growth (UO-31 renal) | growth (TK-10 renal) | growth (CAKI-1 renal) | growth (A498 renal) | growth (CCRF-CEM leukemia) | growth (SR leukemia) | growth (RPMI-8226 leukemia) | growth (OVCAR-8 ovarian) | growth (OVCAR-5 ovarian) | growth (OVCAR-4 ovarian) | growth (SK-OV-3 ovarian) | growth (IGROV1 ovarian) | growth (OVCAR-3 ovarian) | growth (HS 578T breast) | growth (NCI/ADR-RES ovarian) | growth (T-47D breast) | growth (ACHN renal) | growth (MOLT-4 leukemia)
1 | CCC1=C(c2ccc(OC)cc2)C(C)(C)Oc2cc(O)c(CN3CCCC3)cc21 | 85.2% | 77.8% | 55.8% | 94.3% | 83.2% | 59.5% | 69.2% | 9.49% (active) | 57.5% | 95.4% | 81.9% | 99.3% | 89.2% | 87.1% | 83.4% | 86% | 84.6% | 68.2% | – | –
2 | COc1ccc(C2CC(c3ccc(OC)c(OC)c3)=NN2C(=O)c2cc(OC)c(OC)c(OC)c2)c(OC)c1 (stereo not given) | 86.7% | 91.3% | 42.2% | 87.7% | – | – | 92.9% | – | 92.4% | 91.2% | 93% | 74.7% | 65.6% | 61.6% | 52.9% | 49.6% | 53.2% | 82% | 65.2% | 106%
3 | CC(C)[O-].CC(C)[O-].CN(CCN(C)Cc1cc(F)cc(F)c1[O-])Cc1cc(F)cc(F)c1[O-].[Ti+4] | -8.9% (active) | 19.7% | -14.5% (active) | -12.6% (active) | – | – | 16.4% | 1.21% (active) | 32.9% | 10.6% | 12.4% | 14% | 16.4% | -42.2% (active) | 4.78% (active) | -16% (active) | 11.2% | 9.18% (active) | 9.76% (active) | 8.02% (active)
4 | COc1ccc2c(c1)C(=O)c1c-2c(OCCN(C)C)nc2cc(OC)ccc12 | 20.6% | 22.6% | -43.7% (active) | 28.5% | 9.1% (active) | 38.4% | 13.7% | -29.2% (active) | -25.4% (active) | 4.01% (active) | 44.9% | 4.71% (active) | 23.9% | 6.3% (active) | 32.5% | 35.6% | -11.3% (active) | 47.1% | – | -7.63% (active)
5 | CCCCCCCCCCCCCCCCCC1=NC(C)(C)CN1CCO | 15.3% | -29.6% (active) | -62.9% (active) | -33.8% (active) | -41% (active) | 117% | -42.9% (active) | -42.7% (active) | – | 1.75% (active) | 82.4% | 33.5% | -36.2% (active) | -26.4% (active) | -9.27% (active) | -38.4% (active) | 55.5% | -23.9% (active) | – | -55.7% (active)
6 | Cc1c(C(N)=O)sc2ncn(Cc3ccccc3)c(=O)c12 | 122% | 97.8% | 61.7% | 87.8% | -1.53% (active) | 121% | 138% | 92.8% | 59.5% | 110% | 101% | 111% | 106% | 2.39% (active) | 104% | 67.7% | 105% | 98.1% | – | 114%
7 | CO[C@H]1/C=C/O[C@@]2(C)Oc3c(C)c(O)c4c(O)c(c(/C=N/N5CCN(C)CC5)c(O)c4c3C2=O)NC(=O)/C(C)=C\C=C\C(C)[C@H](O)[C@@H](C)[C@@H](O)[C@@H](C)[C@@H](OC(C)=O)[C@@H]1C (stereo not given in full) | 91.7% | 105% | 88% | 98.6% | 90.4% | 103% | 101% | – | 108% | 100% | – | – | 113% | 105% | 107% | 109% | 105% | 107% | – | 102%
8 | CSC1=Nc2c(c(C)c(-c3ccccc3)n2CCCN2CCCCC2)C2=NC(=O)C[C@H](C)N12 | 41.9% | 45.5% | 56.6% | 48.7% | 66.9% | 80.8% | 20.7% | 2.43% (active) | -51.1% (active) | 44.6% | 83.1% | 43.6% | 26.9% | 22.6% | 24.5% | 11% | 82.4% | -2.25% (active) | – | 67.6%
9 | COc1ccc(/C(=C2\O[C@@H]([C@H](O)CO)[C@H]3OC(C)(C)O[C@@H]23)c2cc(OC)c(OC)c(OC)c2)cc1O | 97% | 95.6% | 90.1% | 106% | – | – | 95.3% | -13% (active) | 73.3% | 107% | 90% | 104% | 106% | 100% | 97.4% | – | 24.5% | 102% | 78.5% | 78.1%
10 | Cn1c(=O)c2c(nc(Br)n2CCC(=O)Nc2ccc(F)cc2)n(C)c1=O | 108% | 106% | 78.3% | 103% | 93.7% | 98.2% | 99.5% | 107% | 101% | 100% | 94.7% | – | 83.6% | 107% | 125% | 102% | 101% | 97.3% | – | 95.9%
11 | COc1cc2c(cc1OCCCCCn1c(-c3ccc(OCc4ccccc4)cc3)nc3cc(N4CCOCC4)ccc31)N=C[C@@H]1CCCN1C2=O | 52.5% | 23.2% | 0.0572% (active) | -13.3% (active) | 18.5% | -74.7% (active) | 8.03% (active) | 137% | 19.4% | 21.2% | 9.51% (active) | 21.4% | 35.3% | -58.7% (active) | 4.07% (active) | 12.4% | 23.8% | 19% | – | –
12 | N#Cc1c(N2CCOCC2)nc2sc3cc(Cl)ccc3n2c1=N | 91.1% | 99.8% | 63.3% | 160% | 111% | 121% | 126% | 108% | 94.4% | 95.7% | 95.2% | 102% | 67.3% | 67.2% | 104% | 66.8% | 99% | 33.1% | – | 109%
13 | O=C(CCc1nnc2sc(-c3ccc(Cl)cc3Cl)nn12)c1nc2ccccc2[nH]1 | -29.7% (active) | -36.7% (active) | -72.6% (active) | -83.2% (active) | -54.2% (active) | -74.9% (active) | 10.9% | – | 2% (active) | -30.9% (active) | -52.6% (active) | -54% (active) | -52.4% (active) | 0.377% (active) | -80.6% (active) | – | -0.815% (active) | -68.4% (active) | – | 1.48% (active)
14 | COc1ccc(OC)c(NC(=O)c2cc3oc4ccccc4c3cc2O)c1 | 75.9% | 95% | 79.8% | 135% | 74.7% | 121% | 99.4% | 127% | 53.4% | 86.7% | 103% | 91.4% | 81.1% | 56.1% | 137% | 84.6% | 88.6% | 74.4% | – | 117%
15 | CC(NC(=O)C(C)Oc1ccc(Cl)cc1Cl)C(=O)O (stereo not given) | 95.8% | 73.3% | 78.1% | 125% | 101% | 113% | -9.97% (active) | 137% | 125% | 107% | 95.7% | – | 102% | 84.8% | – | – | 96.7% | 108% | – | 139%
16 | Fc1ccc(-c2nnc(/C=C/c3cn(-c4ccccc4)nc3-c3ccccc3)o2)cc1 | 103% | 84.1% | 84.1% | 107% | 84.3% | 111% | 97.1% | 65.7% | 104% | 98.2% | 82.2% | 114% | 85.5% | 97.7% | 119% | 96.9% | 88.2% | 72.6% | – | 99.3%
17 | NC(N)=NN=c1c(=O)c2ccccc2c1=O | 118% | 16.3% | 64.8% | 110% | 104% | 78.1% | -27.9% (active) | – | 60.1% | 81.5% | 98.9% | 103% | 98.1% | 102% | 80.6% | 109% | 91.7% | 116% | – | -33.1% (active)
